Experimental data reported in PubChem BioAssay (NCATS).
A number with no mark means an inactive call. Inconclusive results are not listed. Calls of active or inactive are those of the source. Unless noted, the call rests on the fitted dose curve; in most records, active means well fitted curve in either direction with a large enough effect (not every such curve was filed as active); inconclusive means small, poorly fitted or top-dose-only effect, or another doubt; inactive means flat fitted curve, though single readings scatter.

Key:
[1] = AP1 Signaling Pathway (AID 357); settings: ME-180 AP-1-bla reporter, EGF-induced, beta-lactamase ratio, 5 h; at 17.2 µM (top of the series) unless noted; further: on the % scale 0 is the no-effect control and ±100 the full control effect
Summary of the method: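 AP-1-bla ME-180 cells with beta-lactamase reporter under AP-1 response element, stimulated with EC50 EGF; compounds titrated, 5 hours at 37 degrees Celsius. CCF4 read at 460/530 nm ratio; positive and negative modulators judged by AC50.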

[2] = NFAT Signaling Pathway (AID 444); settings: Jurkat NFAT-bla M1, carbachol, beta-lactamase ratio, 5 h; at 17.2 µM (top of the series) unless noted;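 further: carbachol stimulus at about its EC50 of 1 µM final; on the % scale 0 is the no-effect control and ±100 the full control effect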
Summary of the method: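 Jurkat cells with NFAT-driven β-lactamase reporter and co-expressed M1 receptor, stimulated with carbachol (final 1 uM, ~EC50), compound titration, 5 h at 37 °C. CCF4 loaded 1 h at RT; 460/530 nm ratio gave %activity and AC50.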

[3] = Stat Signaling Pathway (AID 446); settings: ME-180 SIE beta-lactamase reporter, IL-6 stimulated, 5 h; at 17.2 µM (top of the series) unless noted;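 further: ME-180 cervical cancer cells given 40 pM IL-6 alongside compound; SIE-controlled beta-lactamase reporter measured as 460/530 nm FRET emission ratio; on the % scale 0 is the no-effect control and ±100 the full control effect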
Summary of the method: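 Reporter line: ME-180 cervical carcinoma, SIE-beta-lactamase. Treatment: compound with 40 pM IL-6, 5 hrs, 37 C, in low-serum OPTI-MEM with 10 mM HEPES pH 7.3. Detection: 460/530 nm fluorescence.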

[4] = molecular target: Glucocorticoid receptor (Homo sapiens) (UniProt P04150); assay: GR-GFP Redistribution (AID 450;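 active means compounds whose dose series gives a full or clear partial fitted curve of increased nuclear translocation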; further: potency means the concentration at half of the fitted maximal effect); settings: U2OS GR-GFP nuclear translocation, laser cytometry, 2 h; series mostly up to 20.6 µM
Sequence of Glucocorticoid receptor (Homo sapiens) (P04150 whole entry, looked up): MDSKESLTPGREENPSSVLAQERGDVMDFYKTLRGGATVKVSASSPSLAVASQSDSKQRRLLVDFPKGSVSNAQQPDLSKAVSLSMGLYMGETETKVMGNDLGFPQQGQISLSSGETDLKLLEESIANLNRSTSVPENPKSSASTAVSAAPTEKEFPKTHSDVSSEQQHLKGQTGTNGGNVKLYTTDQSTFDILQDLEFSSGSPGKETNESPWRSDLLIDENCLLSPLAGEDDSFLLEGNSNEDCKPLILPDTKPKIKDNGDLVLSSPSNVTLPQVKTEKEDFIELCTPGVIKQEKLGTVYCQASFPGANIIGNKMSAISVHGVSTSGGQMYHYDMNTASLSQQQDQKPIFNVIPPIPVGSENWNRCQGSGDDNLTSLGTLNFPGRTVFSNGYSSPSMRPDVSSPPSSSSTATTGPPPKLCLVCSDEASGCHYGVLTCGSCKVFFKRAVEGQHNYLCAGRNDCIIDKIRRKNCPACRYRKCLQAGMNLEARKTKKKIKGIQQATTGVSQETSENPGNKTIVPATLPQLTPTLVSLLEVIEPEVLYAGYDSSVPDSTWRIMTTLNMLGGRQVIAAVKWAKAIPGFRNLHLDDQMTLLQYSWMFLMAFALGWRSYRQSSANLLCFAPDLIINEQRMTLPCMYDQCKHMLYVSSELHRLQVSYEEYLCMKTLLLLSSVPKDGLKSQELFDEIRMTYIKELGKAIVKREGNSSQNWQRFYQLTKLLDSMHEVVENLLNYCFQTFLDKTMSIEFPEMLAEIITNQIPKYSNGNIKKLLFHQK

| Structure (SMILES) | activity change, negative = inhibition [1] [%] | activity change, negative = inhibition [2] | activity, negative = inhibition [3] [%] | Potency [4] |
| --- | --- | --- | --- | --- |
| Nc1nnc(CC2=CCCCC2)s1 | 1.59 | -3.51% | 3.57 | > 20.6 µM |
| Cn1c(=O)n(CCC(=O)O)c2ccccc21 | 11.6 | 2% | 2.26 | > 20.6 µM |
| CC(C)CCNc1nc2c(cc1C#N)COC(C)(C)C2 | -23.1 | 4.17% | 4.4 | > 20.6 µM |
| Cc1ccc(N(CC(O)CN(C)C)S(=O)(=O)c2ccccc2)cc1 (stereo not drawn) | -7.29 | -10.3% | 1.04 | > 20.6 µM |
| CCCCNc1nc2c(c(=O)n(C)c(=O)n2C)n1Cc1cccc(OC)c1 | -11.7 | 2.13% | -17 | > 20.6 µM |
| CN1CCN(CCCCOc2ccc(F)cc2)CC1 | 10.9 | -9.28% | -0.445 | > 20.6 µM |
| CCCCNC(=O)N1CCOCCOCCN(C(=O)NCCCC)CCOCC1 | -5.59 | 4.17% | 5.68 | > 20.6 µM |
| O=C1C2ON(c3ccccc3)C(c3ccncc3)C2C(=O)N1c1ccccc1 (stereo not drawn) | -0.837 | 3.71% | 1.91 | > 20.6 µM |
| Clc1ccc2nc(CSc3nc4ccccc4o3)cn2c1 | -4.14 | 1.67% | -8.83 | > 20.6 µM |
| Cc1nc2sc(C)c(C)c2c(=O)o1 | -1.58 | 4.96% | -1.71 | > 20.6 µM |
| COc1cc(=O)n2c(-c3ccccc3)csc2n1 | 6.57 | 0.0134% | 8.66 | > 20.6 µM |
| O=C1CC(C(=O)O)c2ccccc2N1 (stereo not drawn) | 2.72 | -1.33% | 6.42 | > 20.6 µM |
| COc1ccc(CN2CCC(=O)NC2=O)cc1 | 9.75 | -0.653% | 9.56 | > 20.6 µM |
| Nc1ccc2c3c(cccc13)CC2 | 0.829 | 11.5% | 7.79 | 3.98 µM (active) |
| COc1ccc(C2CC(=O)C(C=NCCN3CCOCC3)=C(O)C2)cc1 (stereo not drawn) | 18.9 | -9.07% | -0.652 | > 20.6 µM |
| CCCOc1ccc(/C(O)=C2/C(=O)C(=O)N(CCCN3CCOCC3)C2c2ccncc2)cc1 (stereo not drawn) | -5.76 | 16.4% | 5.77 | > 20.6 µM |
| O=C(Nc1ncccc1Cl)c1cccc(F)c1 | 2.04 | 4.8% | 8.27 | > 20.6 µM |
| Cn1cc(C(=O)NCN2CCCCC2)c2ccccc21 | -2.91 | -0.662% | 3.15 | > 20.6 µM |
| Cc1nnc2n(-c3ccccc3)c(=O)c3c4c(sc3n12)CCCC4 | 21.9 | -2.17% | 10.4 | > 20.6 µM |

| Structure (SMILES) | activity change, negative = inhibition [1] [%] | activity change, negative = inhibition [2] | activity, negative = inhibition [3] [%] | Potency [4] |
| --- | --- | --- | --- | --- |
| CCOC(=O)CSc1nc(-c2ccncc2)ccc1C#N | -1.16 | -7.89% | 3.41 | > 20.6 µM |
| O=c1/c(=C/c2ccccn2)sc2n1CN(c1ccccc1)CN=2 | 0.239 | -24.9% | 5.04 | > 20.6 µM |
| CC(C)NCc1c(O)c(Br)cc2oc3c(c12)CCCC3 | 28.5 | 0.46% | 5.85 | > 20.6 µM |
| CC(C)CC(=O)Nc1ncnc2c1C(=O)CC(C)(C)C2 | 1.69 | -2.65% | 14.7 | > 20.6 µM |
| COc1ccc(NC2CC(=O)N(C)C2=O)cc1 (stereo not drawn) | 9.53 | -9.34% | 11.9 | > 20.6 µM |
| CCN(CC)CCN1C(=O)C(=O)/C(=C(/O)c2ccc(OC)cc2)C1c1ccco1 (stereo not drawn) | -1.18 | -15.2% | 3.92 | > 20.6 µM |
| N#Cc1c(N)nc(SCC(=O)NCCc2ccccc2)c(C#N)c1-c1cccs1 | 0.711 | 15.3% | 5.35 | > 20.6 µM |
| CNS(=O)(=O)c1cccc2nsnc12 | 6.07 | 4% | 14.7 | > 20.6 µM |
| CN1CCN(c2nc(C(N)=O)cc(-c3ccccc3)n2)CC1 | -1.1 | -3.4% | 20.9 | > 20.6 µM |
| CN(C)CCNC(=O)C12CC3(C)CC(C)(CC(C)(C3)C1)C2 | 7.28 | -25.2% | 8.6 | > 20.6 µM |
| CCCCCSc1nc(O)cc(=O)[nH]1 | -9.05 | 11.4% | -6.56 | > 20.6 µM |
| CCOc1ccc(Br)cc1CC(=O)O | 8.45 | -5.28% | 12.6 | > 20.6 µM |
| O=C(NC1CCS(=O)(=O)C1)N1CCCCC1 (stereo not drawn) | -10.9 | -4.07% | 9 | > 20.6 µM |
| CC(C)CC(=O)Nc1ccccc1N1CCCC1 | 8.1 | 8.79% | 0.417 | > 20.6 µM |
| COc1ccc(-c2nnc3sc(-c4c(OC)cccc4OC)nn23)cc1 | -13.7 | -15.1% | 6.15 | > 20.6 µM |
| Cc1ccc(N(CN2C(=O)NC(C)(C)C2=O)CN2C(=O)NC(C)(C)C2=O)cc1 | 5 | 15.5% | 5.53 | > 20.6 µM |
| CN(C)CCCOC(=O)C1c2ccccc2Oc2ccccc21 | 9.34 | -63.3% (active) | -0.433 | > 20.6 µM |
| COc1cc(C2C3C(=O)N(c4ccccc4)C(=O)C3ON2c2ccccc2)ccc1O (stereo not drawn) | 2.35 | 7.65% | -2.83 | > 20.6 µM |
